Screening data: PubChem, National Center for Advancing Translational Sciences (NCATS)
HP1b binding inh: HP1-beta chromodomain-methylated histone interaction inhibition; AlphaScreen HP1-beta / biotin-H3K9me3 peptide binding; Potency, µM (series often up to 114 µM), for the others: at the top dose activity change, negative = inhibition, most hits filed as inhibitors; 390,000 tested, 0.56% active; AID 540317; note: nearly all actives have a fitted effect of over 70% in size
Target sequence (P83916 whole entry, looked up): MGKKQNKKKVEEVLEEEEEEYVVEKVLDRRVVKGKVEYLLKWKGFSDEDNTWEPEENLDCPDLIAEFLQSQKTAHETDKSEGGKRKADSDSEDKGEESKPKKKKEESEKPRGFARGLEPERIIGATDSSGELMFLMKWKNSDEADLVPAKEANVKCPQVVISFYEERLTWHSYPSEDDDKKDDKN
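Compound inhibition of the preformed complex between 50 nM HP1-beta and 50 nM biotinylated H3K9me3 peptide was read by AlphaScreen. Buffer was PBS pH 7.4 with 0.01% Tween-20. Incubations ran 30 min at room temperature, with 10 ug/mL donor/acceptor beads.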
Sfp inh: blocks B. subtilis Sfp PPTase activity; Biochemical Sfp PPTase activity, qHTS; Potency, µM, for inactives: largest response in the series, negative = inhibition, most hits filed as inhibitors; 310,000 tested, 3.5% active;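 note: the enzyme is Sfp with the accession as filed and its product quenches rhodamine fluorescence; 0% = enzyme reaction without inhibitor and -100% = no enzyme wells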
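Compounds were incubated with enzyme (final 15 nM) for 15 min at room temperature before substrate addition started the reaction. Fluorescence at 525 nm excitation, 598 nm emission was recorded immediately and after 30 minutes.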
JMJD2A Tudor inh: JMJD2A Tudor domain (human) inhibition; O75164; AlphaScreen JMJD2A-Tudor / H3K4me3 peptide binding; Potency, µM (highest dose often 114 µM), without a hit: top-dose activity change, negative = inhibition, most hits filed as inhibitors; 390,000 tested, 4.4% active; AID 504339; note: % is set by controls: 0 for no effect and ±100 for the full control effect; nearly all actives have a fitted effect of over 50% in size
L3MBTL1 block: L3MBTL1 (human) inhibition; Q9Y468; AlphaScreen L3MBTL1–H3K9me1 peptide binding; Potency, µM (doses to about 57.1 µM), for the others: at the top dose activity, negative = inhibition, actives largely listed as inhibitors; 230,000 tested, 0.66% active; note: % is set by controls: 0 for no effect and ±100 for the full control effect; nearly all actives have a fitted effect of over 60% in size
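Displacement of a biotinylated histone H3(1-15) peptide monomethylated at Lys9 (75 nM) from L3MBTL1 (50 nM) was measured by AlphaScreen after a 30 min room-temperature compound incubation; cefsulodin titration served as intraplate control.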
BAZ2B inh: BAZ2B (human) inhibition. Potency, µM (series often up to 114 µM), inactives show at the top dose activity change, negative = inhibition, most hits filed as inhibitors. AID 504333. AlphaScreen BAZ2B-H3K14Ac peptide displacement. Q9UIF8. 360,000 tested, 4.4% active; note: % is set by controls: 0 for no effect and ±100 for the full control effect; nearly all actives have a fitted effect of over 60% in size
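Multi-concentration screen (max 110 uM) measuring displacement of acetylated histone H3 peptide from BAZ2B by AlphaScreen, using 50 nM protein, 50 nM peptide and 10 ug/mL streptavidin donor plus Ni-chelate acceptor beads.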
G9a inh: blocks human histone lysine methyltransferase G9a. Q96KQ7. G9a H3K9 monomethylation, AlphaScreen, 2 h. Potency, µM (titrated, usually from 102 µM), inactives show top-dose activity, negative = inhibition, most hits filed as inhibitors. 350,000 tested, 8.8% active. AID 504332; note: % is set by controls: 0 for no effect and ±100 for the full control effect; nearly all actives have a fitted effect of over 75% in size
Target sequence (Q96KQ7 913-1193 limits assumed): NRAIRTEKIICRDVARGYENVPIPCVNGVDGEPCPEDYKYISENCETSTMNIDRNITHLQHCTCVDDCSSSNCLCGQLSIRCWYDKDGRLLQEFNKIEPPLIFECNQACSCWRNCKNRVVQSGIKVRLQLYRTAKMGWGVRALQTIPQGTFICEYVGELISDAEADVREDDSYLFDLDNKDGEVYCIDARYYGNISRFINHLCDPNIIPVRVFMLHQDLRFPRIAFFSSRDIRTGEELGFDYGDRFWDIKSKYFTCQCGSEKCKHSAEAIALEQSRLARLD
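Chemiluminescent proximity detection of H3K9 monomethylation, read after 10 min bead incubation in the dark. Reaction: 20 nM G9a, 500 nM biotin-H3K9 peptide, 20 uM SAM cofactor, 2 h, room temperature, following 15 min enzyme-compound preincubation.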
An asterisk follows results filed as active; [ ] = dose if it differs, or a comment. Sampled rows, rich in hits. Any-hit rate of the full collection: about 12%. Calls come from the whole dose curve; as a rule, active = well fitted curve in the direction sought with a large enough effect; inconclusive = small, poorly fitted or top-dose-only effect, or another doubt; inactive = no such curve, though single readings can be large; an effect the other way counts as inactive or inconclusive. Potency is the fitted concentration of half-maximal effect.

For Cc1ccc2cc(CCNC(=O)c3ccco3)c(=O)[nH]c2c1C the results were HP1b binding inh 48%, Sfp inh -19%, JMJD2A Tudor inh -11%, L3MBTL1 block 35%, BAZ2B inh 9% and G9a inh 79µM*.
CCCOc1cccc(C2C(C(=O)c3ccco3)=C(O)C(=O)N2CCN(CC)CC)c1 (stereo not given) was read as HP1b binding inh 32%, Sfp inh 0%, JMJD2A Tudor inh -20%, L3MBTL1 block -3%, BAZ2B inh 0% and G9a inh inconclusive.
`COc1ccc([C@@H]2CC(=O)c3c(O)cc(O[C@@H]4O[C@H](CO[C@@H]5O[C@@H](C)[C@H](O)[C@@H](O)[C@H]5O)[C@@H](O)[C@H](O)[C@H]4O)cc3O2)cc1` gave Sfp inh 6%.
Screening COc1cc(C(=O)NCc2nnc(SCC(=O)Nc3nccs3)o2)cc(OC)c1OC returned HP1b binding inh 36%, Sfp inh 16%, JMJD2A Tudor inh inconclusive, L3MBTL1 block inconclusive, BAZ2B inh 45µM* and G9a inh -3%.
Screening O=C(N/N=C/c1ccc(-c2ccccc2)o1)c1ccccc1O returned HP1b binding inh 38%, Sfp inh 9%, JMJD2A Tudor inh -25%, L3MBTL1 block 3% and BAZ2B inh -7%.
`O=[N+]([O-])c1cc(/C=N/O)ccc1Oc1cccc(Cl)c1` gave HP1b binding inh -3%, Sfp inh -26%, JMJD2A Tudor inh inconclusive, L3MBTL1 block -22%, BAZ2B inh inconclusive and G9a inh -8%[59 µM].
For O=C(/C=C/c1ccc([N+](=O)[O-])cc1)Nc1cccc(C(=O)Nc2ccccc2C(=O)O)c1 the results were HP1b binding inh inconclusive, Sfp inh 22%, JMJD2A Tudor inh inconclusive, L3MBTL1 block inconclusive, BAZ2B inh inconclusive and G9a inh 45µM*.
For O=C(Oc1c(CN2CCOCC2)cc(Cl)c2cccnc12)c1cccs1 the results were HP1b binding inh 25%, Sfp inh -3%, JMJD2A Tudor inh inconclusive, L3MBTL1 block -85% and G9a inh 26%.
For Cc1cc(N2CCCC2)ccc1/C=C1\NC(=S)N(C)C1=O the results were HP1b binding inh inconclusive, Sfp inh -15%, JMJD2A Tudor inh 22µM*, L3MBTL1 block inconclusive and BAZ2B inh inconclusive.
Screening O=C(Nc1ccc(F)cc1F)c1ccc(-c2ccccc2)s1 returned HP1b binding inh 29%, JMJD2A Tudor inh 11%, BAZ2B inh 7% and G9a inh 0%[59 µM].
Cc1ccccc1CS(=O)(=O)c1ncc(Cl)c(C(=O)Nc2ccc(F)cc2)n1 was read as HP1b binding inh 33%, Sfp inh inconclusive, JMJD2A Tudor inh 5%, BAZ2B inh -14% and G9a inh 22µM*.
Screening COc1ccc(OC)c(NC(=O)Cc2ccc(NC3=NC4CS(=O)(=O)CC4S3)cc2)c1 (stereo not given) returned HP1b binding inh 28%, Sfp inh 2%, JMJD2A Tudor inh -22%, L3MBTL1 block 0% and BAZ2B inh -4%.
For Nc1ncc(Br)cc1S(=O)(=O)NCCC(=O)NCCc1ccccc1 the results were HP1b binding inh 1%, Sfp inh 16%, JMJD2A Tudor inh -15%, BAZ2B inh -18% and G9a inh -5%.
COc1ccc(C(=O)CCN2CCC(C)CC2)cc1 was read as HP1b binding inh 48%, Sfp inh -4%, JMJD2A Tudor inh 2%, BAZ2B inh -2% and G9a inh 16µM*.
Screening COc1ccc(N=C2NC(=O)/C(=C\C=C\c3ccccc3)S2)cc1 returned HP1b binding inh 7%, Sfp inh 8%, JMJD2A Tudor inh -19%, L3MBTL1 block -7%, BAZ2B inh -2% and G9a inh 8%.
Cc1cc(Br)c2[nH]cc(CCNC(=O)c3ccco3)c2c1 was read as HP1b binding inh 17%, Sfp inh 10%, JMJD2A Tudor inh -31%, BAZ2B inh inconclusive and G9a inh inconclusive.
`COc1ccccc1-c1nc(C#N)c(N2CCN(c3ccccc3)CC2)o1` gave HP1b binding inh inconclusive, Sfp inh 11%, JMJD2A Tudor inh inconclusive, L3MBTL1 block inconclusive, BAZ2B inh 11µM* and G9a inh inconclusive.
Screening O=C(N/N=C/c1ccccn1)c1cc([N+](=O)[O-])cc([N+](=O)[O-])c1 returned HP1b binding inh 20%, Sfp inh 5%, JMJD2A Tudor inh 56µM*, BAZ2B inh 50µM* and G9a inh 15%.
Screening O=C(OCc1ccccc1)c1ccccc1 returned HP1b binding inh 90%, Sfp inh -9%, JMJD2A Tudor inh 67% and G9a inh 30%[12.7 µM].
`COc1ccc(C#Cc2ccc3c(=O)c4ccccc4n(C)c3c2)cc1` gave HP1b binding inh 94%, Sfp inh 1%, JMJD2A Tudor inh 19%, L3MBTL1 block 45%, BAZ2B inh 47%[57.1 µM] and G9a inh inconclusive.
Screening CCCn1c(=N)n(CC(=O)c2ccc([N+](=O)[O-])cc2)c2ccccc21 returned HP1b binding inh 17%, Sfp inh inconclusive, JMJD2A Tudor inh -23%, L3MBTL1 block -8%, BAZ2B inh 35µM* and G9a inh 40µM*.
`COc1ccc(NC(=O)/C=C/c2ccc(Br)o2)cn1` gave HP1b binding inh inconclusive, Sfp inh 25µM*, JMJD2A Tudor inh inconclusive, BAZ2B inh inconclusive and G9a inh inconclusive.
For CCN(CC)CCN(C(=O)CN1C(=O)c2ccccc2C1=O)c1nc2cc3c(cc2s1)OCO3 the results were HP1b binding inh -1%, Sfp inh -7%, JMJD2A Tudor inh inconclusive, BAZ2B inh inconclusive and G9a inh inconclusive.
Screening O=C(CSc1nnc(-c2ccc(Cl)cc2)n1Cc1ccco1)c1cccs1 returned HP1b binding inh 8%, Sfp inh 22µM*, JMJD2A Tudor inh inconclusive, L3MBTL1 block inconclusive, BAZ2B inh -34% and G9a inh inconclusive.
`Cc1ncc2c(c1OC(=O)c1ccccc1)COC(C)(C)OC2` gave HP1b binding inh 29%, Sfp inh 5%, JMJD2A Tudor inh -9%, BAZ2B inh 4% and G9a inh 5%.
`Clc1ccc(C2=Nn3c(nnc3-c3n[nH]c4c3CCC4)SC2)cc1Cl` gave HP1b binding inh 4%, Sfp inh -16%, JMJD2A Tudor inh inconclusive, L3MBTL1 block -19%, BAZ2B inh -3% and G9a inh 11µM*.
Screening Cc1ccc(NC(=O)Cc2c(C(=O)O)n(C)c3ccccc23)cc1F returned HP1b binding inh -21%, Sfp inh 9%, JMJD2A Tudor inh 45µM*, BAZ2B inh -2% and G9a inh -1%.
`COc1ccc(-c2ccc3c(c2)[C@@H]2C[C@H](N(C)C(=O)Nc4ccccc4)[C@H]([C@H](C)O)C(=O)N2CC3)cc1` gave HP1b binding inh -2% and JMJD2A Tudor inh inconclusive.
`COc1ccc(-n2c(COc3ccccc3)n[nH]c2=S)cc1` gave HP1b binding inh 32%, Sfp inh 2%, JMJD2A Tudor inh 50µM*, L3MBTL1 block -4%[2.29 µM], BAZ2B inh -2% and G9a inh 14%[0.501 µM].
